FLuc modulator = firefly luciferase modulation, counter-screen for miR-21 project; Potency, µM (highest dose often 57.5 µM), without a hit: top-dose activity change, negative = inhibition, usual class: inhibitors; hit rate 6.9% among 360,000; AID 588342; purified FLuc, Km substrates, luminescence inhibition;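 further: plate controls were vehicle for no effect and reference inhibitor for full effect; nearly all actives have a fitted effect of over 55% in size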
Target sequence (P08659 whole entry, looked up): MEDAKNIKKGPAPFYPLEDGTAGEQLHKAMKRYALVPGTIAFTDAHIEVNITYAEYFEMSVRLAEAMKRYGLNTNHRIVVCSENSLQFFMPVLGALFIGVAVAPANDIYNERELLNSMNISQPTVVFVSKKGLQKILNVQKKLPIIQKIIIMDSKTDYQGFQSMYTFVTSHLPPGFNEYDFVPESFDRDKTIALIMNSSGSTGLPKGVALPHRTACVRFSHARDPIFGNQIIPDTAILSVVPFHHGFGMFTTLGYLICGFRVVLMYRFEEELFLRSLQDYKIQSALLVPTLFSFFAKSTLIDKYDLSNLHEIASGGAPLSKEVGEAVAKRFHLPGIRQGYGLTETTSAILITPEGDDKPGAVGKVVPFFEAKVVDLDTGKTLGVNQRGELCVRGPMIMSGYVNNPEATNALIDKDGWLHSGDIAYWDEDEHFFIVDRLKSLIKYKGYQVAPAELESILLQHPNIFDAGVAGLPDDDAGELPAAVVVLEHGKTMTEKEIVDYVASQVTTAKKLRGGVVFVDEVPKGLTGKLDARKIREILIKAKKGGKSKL
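Purified P. pyralis luciferase, 10 nM final, with Km-level 10 uM D-luciferin and 10 uM ATP in 50 mM Tris acetate pH 7.5, 10 mM Mg acetate, 0.01% Tween-20, 0.05% BSA; 6-point qHTS titration about 60 µM downward; luminescence read.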
Rab9 promoter act = activators of Rab9 promoter | AID 485297 | Huh7 Rab9 promoter-luciferase reporter, luminescence, 24 h | Potency, µM (top dose mostly 9.22 µM), for the others: at the top dose activation, negative = inhibition, hits mostly activators | hit rate 2.8% among 320,000; further: % of control where 0% means no effect; nearly all actives have a fitted effect of over 60% in size
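Rab9 promoter-driven luciferase in stably transfected Huh7 cells; 1500 cells/well rested 2 h, exposed to compound in DMSO for 24 h at 37 °C, 5% CO2. Luminescence read 10 min after adding luciferase reagent at ambient temperature.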
ELG1 genotoxic = induces genotoxicity in HEK293T cells with luciferase-tagged ELG1; HEK293T ELG1-luciferase reporter, luminescence, 16 h; hit rate 1.3% among 330,000; Potency, µM (doses to about 46 µM), without a hit: top-dose activity change, positive = activation, actives largely listed as activators; AID 504466; further: % of control where 0% means no effect; nearly all actives have a fitted effect of over 60% in size
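Screening used a luciferase reporter fused to human ELG1 in HEK293T cells. Luminescence was read on a CCD plate imager after 16 hr exposure and 30 min ONE-Glo incubation.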
NPC1 promoter act = activates the NPC1 promoter | Huh7 NPC1 promoter luciferase reporter, 24 h | hit rate 2.4% among 320,000 | AID 485313 | Potency, µM (top dose mostly 9.22 µM), inactives show at the top dose activation, usual class: activators; further: % of control where 0% means no effect; nearly all actives have a fitted effect of over 60% in size
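Huh7 cells stably carrying NPC1 promoter–luciferase, plated in Opti-MEM with 10% FBS for 2 h, were exposed to compound in DMSO for 24 h at 37 °C; luciferase reagent was added for 10 min and luminescence read.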
Luc counter = Kinase-Glo luciferase inhibition (counter-screen) | Q27757 | Kinase-Glo luciferase, ATP luminescence, 8 min | Potency, µM (highest dose often 38.3 µM), for the others: at the highest dose activity change, negative = inhibition, hits mostly inhibitors | hit rate 0.28% among 200,000 | AID 1379; further: on the % scale 0 is the no-effect control and ±100 the full control effect; nearly all actives have a fitted effect of over 60% in size
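Compounds were added to a substrate mix at pH 7.2 (50 mM imidazole, 10 uM ATP, within the enzyme's linear range), followed by Kinase-Glo detection reagent; luminescence was measured after 8 minutes at ambient temperature.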
SMN2 splice up = SMN2 splice variant enhancement | hit rate 2.8% among 210,000 | Potency, µM (titrated, usually from 46.1 µM), without a hit: top-dose activity change, positive = activation, actives largely listed as activators | HEK293 SMN2-luciferase splicing reporter, luminescence, 30-36 h; further: % of control where 0% means no effect; nearly all actives have a fitted effect of over 55% in size
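HEK293 cells carry an SMN2 […]–luciferase reporter in which exon 7 inclusion puts luciferase in frame. Cells were plated 10-12 h before compound addition, then incubated 30-36 h at 37C. ONE-Glo luminescence was read; sodium butyrate at 4.5 mM final served as control.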
The depositor's hits bear a star; u = inconclusive; x = no result shown; [ ] = another dose, or the depositor's remark. Hits are enriched below; roughly 7.4% of the tested compounds scored in any of these assays. The call rests on the fitted dose curve; in most records, active means well fitted curve in the direction sought with a large enough effect; inconclusive means small, poorly fitted or top-dose-only effect, or another doubt; inactive means no such curve, though single readings can be large; an effect the other way counts as inactive or inconclusive. Potency means the concentration at half of the fitted maximal effect.

SMILES	FLuc modulator	Rab9 promoter act	ELG1 genotoxic	NPC1 promoter act	Luc counter	SMN2 splice up
CNc1oc(/C=C/c2cc(OC)c(OC)c(OC)c2)nc1C#N	-1%	x	x	x	x	14%
Clc1ccc(-c2nnn(Cc3nc4ccccc4s3)n2)cc1	19µM*	16%	u	8%	2%	14%
CCN(CC)C(=O)C[n+]1cccc(C(N)=O)c1	4%	0%	-1%	0%	1%	-13%
O=S(=O)(c1ccc(Cl)c(NC(=S)N/N=C/c2c(F)cccc2F)c1)N1CCOCC1	4%	-5%	2%	-4%	x	x
COc1cc(OC)cc(C(=O)c2c(C)c(C#N)c3ccccn23)c1	-1%	-6%	5%	-22%	x	x
CCOC(=O)c1nc2sc3c(c2c(=O)[nH]1)CCCC3	19µM*	-1%	-6%	1%	-3%	3%
COc1ccc(NC(=O)Cn2c(=O)n(Cc3ccccc3)c(=O)c3sc4ccccc4c32)cc1	3%	x	x	x	x	10%
Cc1ccc(Nc2cc(-n3cccn3)ncn2)c(C)c1	11µM*	2.5µM*	7.3µM*	3.5µM*	1%	24%
CCOc1ccc2nc(NC(=O)CSc3cn[nH]n3)sc2c1	2.7µM*	4.5µM*	4.6µM*	2.8µM*	x	x
CC1CCCN(S(=O)(=O)c2ccc(C(=O)NC(C)c3ccccc3)cc2)C1 (stereo not drawn)	3%	-1%	0%	-1%	x	x
NC(=O)C1CN(C(=O)c2nn(Cc3ccccc3)c(=O)c3ccccc23)c2ccccc2O1 (stereo not drawn)	4%	1%	-2%	-5%	x	x
COc1ccc(C(=O)NC(=O)NC2(C(Cl)(Cl)Cl)OCCO2)cc1	0.95µM*	0.25µM*	0.65µM*	0.35µM*	-8%	2.2µM*
Cc1ccccc1Nc1c(-c2ccc(N3CCOCC3)cc2)nc2ccc(Cl)cn12	2.4µM*	x	x	x	x	4%
O=C(Nc1cccc(C(=O)N2CCN(c3ccc(Cl)cc3)CC2)c1)c1nsc2ccccc12	1.2µM*	x	x	x	x	x
O=C(Nc1ccc(N2CCOCC2)cc1)c1cnsn1	0.95µM*	u	0.16µM*	u	-21%	2.8µM*
O=S(=O)(c1cccc(-c2nc3ccccc3s2)c1)N1CCCC1	0%[2.3 µM]	15%	-5%	10%	5%	-24%
CCCCNC(=O)N(O)C1N(/N=C/c2ccco2)C(=S)SC1(C)C (stereo not drawn)	x	-2%	4%	0%	x	x
Cc1ccc(C(=O)NC(=S)Nc2ccccc2C(F)(F)F)cc1	u	15%	0%	-3%	x	x
Cc1c(NC(=O)c2cccs2)cccc1-c1nc2cc(Cl)ccc2o1	5.4µM*	x	x	x	x	x
COc1ccccc1CNC(=O)COC(=O)c1cccc(-n2cnnn2)c1	-2%	6%	-1%	-2%	x	x
O=C(N/N=C/C1CC2CCC1C2)c1c[nH]c2ccccc12 (stereo not drawn)	4.8µM*	-4%	-1%	0%	-3%	x
O=C(Nc1nccs1)c1ccc(COc2ccc(F)cc2)o1	15µM*	u	3%	u	-3%	15%
Nc1cc(N)nc(SCCc2ccccc2)n1	u	16%	u	22%	x	x
Cn1ccsc1=NC(=O)c1cccc(OC(F)F)c1	15µM*	u	u	3.5µM*	x	x
COC(=O)c1ccc(N2CCC(C)CC2)c(N)c1	12µM*	u	18µM*	u	6%	7%
SMILES	FLuc modulator	Rab9 promoter act	ELG1 genotoxic	NPC1 promoter act	Luc counter	SMN2 splice up
O=c1[nH]c2ccccc2nc1Cc1ccc(Cl)cc1	1%	-1%	4%	-3%	x	x
COc1ccc(-c2csc(NC(=O)c3c(C)noc3C)n2)cc1F	u	1%	-7%	0%	x	x
Cc1ccc2oc(-c3cc(NC(=O)c4cccs4)cc(C)c3O)nc2c1	u	x	x	x	x	27%
Cc1nc2c3cc(F)ccc3n(Cc3ccccc3)c2s1	-2%	-6%	18%	-2%	3%	-5%
CC(C)(C)c1ccc(/C=C/C(=O)N2CCc3ccccc3C2)cc1	u	-8%	4%	-1%	-5%	-1%
CN(C)C(=O)CCc1ccc2c3c([nH]c2c1)[C@]1(CCc2ccccc2)[C@@H](C(=O)N2CCCCC2)C[C@H](CC(=O)NC(C)(C)C)C(=O)N1CC3	x	x	-1%	x	x	x
O=C(COC(=O)c1cnccn1)c1ccc(Cl)cc1	19µM*	0%	2%	-5%	-4%	3%
CC(C)N(CCNC(=O)c1ccc(OCC2CCCO2)cc1)C(C)C (stereo not drawn)	-1%	-1%	0%	-2%	x	x
C=CCn1c(C)cc(C(=O)CSc2nc3ccccc3c(=O)[nH]2)c1C	9.5µM*	0.79µM*	2.9µM*	u	5%	-38%
CN(C)c1ccc(NC(=O)Nc2csc3ccccc23)cc1	2.7µM*	u	u	30%	x	x
Fc1ccc(-n2ncc3c(SCc4cccnc4)ncnc32)cc1	6.7µM*	u	23µM*	25%	0%	-32%
CCOC(=O)c1csc(N)n1	0.85µM*	2.8µM*	u	u	-8%	x
COc1ccc(/C=N\NC(=O)O)cc1	x	x	x	x	-5%[7.66 µM]	-7%[9.22 µM]
CCc1ccc(/C=C2\SC(N3CCCC3)=NC2=O)cc1	17µM*	-5%	3%	-1%	-2%	-38%
O=C(/C=C/c1ccc(OC2CSC2)cc1)c1ccccc1	0.54µM*	1.8µM*	u	3.5µM*	u	13%
COc1ccc(C(=O)NCc2nnc(SCC(=O)N3CCCC3)o2)cc1	-1%	1%	0%	0%	x	x
CCn1nc(C(=O)N[C@@H](CCSC)c2nc3ccccc3[nH]2)c2ccccc2c1=O	11µM*	0%	16%	2%	13%	18%
O=C(NCc1ccccc1Cl)c1ccc(CSc2nc3ccncc3[nH]2)cc1	-11%	-2%	-9%	-2%	x	x
CC(C)C(=O)Nc1ccc(Sc2ccc(F)cc2)cc1	1%	-1%	0%	-3%	-1%	-8%
O=C(NCc1ccc(-c2nc3ccccc3s2)cc1)c1ccc(Br)o1	11µM*	24%	u	14%	-3%	-21%[1.84 µM]
COc1cc(C)ccc1OCC(=O)NC1CCCCCC1	17µM*	u	u	u	x	x
Cn1c(=O)c2cn(-c3ccc4c(c3)OCCO4)cc2n(C)c1=O	u	u	11µM*	u	-4%	u
CC1=C(c2ccc(C)c(C)c2)S(=O)(=O)N=C1N1CCC(C(=O)NCc2ccc(N(C)C)cc2)CC1	-9%	x	x	x	x	x
Cc1ccc(-n2[nH]c(C)c(/C=N/NC(=O)c3ccc(O)cc3O)c2=O)cc1	0.43µM*	4%	u	23%	x	x
